# Laboratory results taken from PubChem BioAssay AID1159580 (chemical genetic matrix, 2015).
# About 2,000 (36%) of roughly 5,500 compounds were called active. Another 18% or so got no clear call; they are omitted. Some of the results follow. A number with no mark means an inactive call. Cut-off read from the data, not from the text of the source: active = normalized growth mostly below about 0.91 (no sharp cut-off); inconclusive = no clear call, values can overlap the other calls; inactive = mostly above about 0.92.
# Test: chemical genetic growth profiling, strain panel (AID 1159580);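 note: tested at 20 µM; growth read once vehicle control cultures reached saturation at 30 °C; 1 = growth at the plate median or of vehicle wells; lower values mean less growth of the strain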
# Conditions: S. cerevisiae deletion strains, growth OD
# [1] = locus YAL013W, strain DEP1, active compounds read low
# [2] = locus YBR229C, strain ROT2, active compounds read low
# [3] = locus YCL061C, strain MRC1, active compounds read low
# [4] = locus YDL101C, strain DUN1, active compounds read low
# [5] = locus YDL134C, strain PPH21, active compounds read low
# [6] = locus YDR150W, strain NUM1, active compounds read low
# [7] = locus YEL061C, strain CIN8, active compounds read low
# [8] = locus YGR078C, strain PAC10, active compounds read low
# [9] = locus YHR030C, strain SLT2, active compounds read low
# [10] = locus YHR087W, strain rtc3, active compounds read low
# [11] = locus YJL187C, strain SWE1, active compounds read low
# [12] = locus YJR043C, strain POL32, active compounds read low
# [13] = locus YJR075W, strain HOC1, active compounds read low
# [14] = locus YKL190W, strain CNB1, active compounds read low
# [15] = locus YLR039C, strain RIC1, active compounds read low
# [16] = locus YLR058C, strain SHM2 (second series), active compounds read low
# [17] = locus YLR085C, strain ARP6, active compounds read low
# [18] = locus YLR262C, strain YPT6, active compounds read low
# [19] = locus YML094W, strain GIM5, active compounds read low
# [20] = locus YMR219W, strain ESC1, active compounds read low
# [21] = locus YMR263W, strain SAP30, active compounds read low
# [22] = locus YNL153C, strain GIM3, active compounds read low
# [23] = locus YNL298W, strain CLA4 (second series), active compounds read low
# [24] = locus YNL322C, strain KRE1, active compounds read low
# [25] = locus YNR030W, strain Alg12, active compounds read low
# [26] = locus YPL055C, strain LGE1, active compounds read low
# [27] = locus YPL241C, strain CIN2, active compounds read low
# [28] = locus YPR135W, strain CTF4, active compounds read low
structure (smiles),measurement,setting,value
CCCCCCCCCCCCN1CNC(=S)NC1,normalized growth,[1],0.804 (active)
same,normalized growth,[2],0.81 (active)
same,normalized growth,[3],0.68 (active)
same,normalized growth,[4],0.652 (active)
same,normalized growth,[5],0.451 (active)
same,normalized growth,[6],0.846
same,normalized growth,[7],0.441 (active)
same,normalized growth,[8],0.813 (active)
same,normalized growth,[9],0.291 (active)
same,normalized growth,[10],0.767 (active)
same,normalized growth,[11],0.688 (active)
same,normalized growth,[12],0.727 (active)
same,normalized growth,[13],0.858 (active)
same,normalized growth,[14],0.515 (active)
same,normalized growth,[15],0.985
same,normalized growth,[16],0.988
same,normalized growth,[17],0.141 (active)
same,normalized growth,[18],1.01
same,normalized growth,[19],0.513 (active)
same,normalized growth,[20],0.786 (active)
same,normalized growth,[21],0.782 (active)
same,normalized growth,[22],0.801 (active)
same,normalized growth,[23],0.325 (active)
same,normalized growth,[24],0.956
same,normalized growth,[25],0.419 (active)
same,normalized growth,"locus YOL006C, strain TOP1, active compounds read low",0.123 (active)
same,normalized growth,[26],0.541 (active)
same,normalized growth,[27],0.484 (active)
same,normalized growth,[28],0.382 (active)
S=C1NCN(CCN2CCCC2)CN1,normalized growth,[1],1
same,normalized growth,[2],0.996
same,normalized growth,[3],0.988
same,normalized growth,[4],0.984
same,normalized growth,[5],0.975
same,normalized growth,[6],0.96
same,normalized growth,[7],1.03
same,normalized growth,[8],0.997
same,normalized growth,[9],1.04
same,normalized growth,[10],1.04
same,normalized growth,[11],1.01
same,normalized growth,[12],0.986
same,normalized growth,[13],0.997
same,normalized growth,[14],0.977
same,normalized growth,[15],0.991
same,normalized growth,[16],1.01
same,normalized growth,[17],0.98
same,normalized growth,[18],0.972
same,normalized growth,[19],1
same,normalized growth,[20],1.01
same,normalized growth,[21],1
same,normalized growth,[22],0.993
same,normalized growth,[23],0.987
same,normalized growth,[24],0.995
same,normalized growth,[25],0.994
same,normalized growth,[26],1.01
same,normalized growth,[27],0.973
same,normalized growth,[28],0.962
Cn1c2c(c(=O)n(C)c1=O)CN(CCCCCCO)CN2,normalized growth,[1],1
same,normalized growth,[2],1.01
same,normalized growth,[3],1.01
same,normalized growth,[4],1
same,normalized growth,[5],1.02
same,normalized growth,[6],0.982
same,normalized growth,[7],1.01
same,normalized growth,[8],0.999
same,normalized growth,[9],1.07
same,normalized growth,[10],1
same,normalized growth,[12],0.99
same,normalized growth,[13],1.01
same,normalized growth,[14],0.994
same,normalized growth,[15],1.02
same,normalized growth,[16],1
same,normalized growth,[17],1.1
same,normalized growth,[18],1.03
same,normalized growth,[19],1.05
same,normalized growth,[20],1
same,normalized growth,[21],1
same,normalized growth,"locus YMR307W, strain GAS1, active compounds read low",1.04
same,normalized growth,"locus YNL128W, strain TEP1, active compounds read low",1.01
same,normalized growth,[22],0.999
same,normalized growth,[23],1.1
same,normalized growth,[24],0.998
same,normalized growth,[25],1.04
same,normalized growth,[26],1.02
same,normalized growth,[27],1.05
same,normalized growth,[28],1.02
